Most compounds without a hit are left out; they make up all but 2.4% or so of the library.
Epigenetic derep: regulators of epigenetic silencing causing reporter derepression in mouse cells; 0.2% of 280,000 active; Potency, µM (doses to about 53.9 µM), for inactives: at the top dose GFP activation, most hits filed as activators; AID 1865; murine LDR cells, GFP reporter derepression, 30 h; note: % of control where 0% means no effect; nearly all actives have a fitted effect of over 60% in size
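Derepression of a silenced CMV-GFP reporter in murine LDR cells is scored by enumerating GFP-positive cells with a laser-scanning microplate cytometer after 30 hours of treatment at 37 C.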
A549 tox: kills or reduces viability of A549 cells in Nrf2 counter-screen | Potency, µM (top dose mostly 46 µM), for inactives: top-dose activity change, negative = cytotoxicity, hits mostly inhibitors | A549 ARE-Fluc cells, CellTiter-Fluor viability, 18-24 h | AID 504648 | 0.16% of 390,000 active; note: % is set by controls: 0 for no effect and ±100 for the full control effect
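A549 ARE-Fluc cells in 5% FBS OPTI-MEM, 5000 cells/well, rested 2 h then exposed to compounds in concentration-response for 18-24 h at 37 °C. Viability by CellTiter-Fluor fluorescence (Ex 405/Em 525) after 30 min; luciferase luminescence (BugLite, 15 min, RT) read afterwards.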
Nrf2 activator: activates Nrf2 signaling; AREc32 ARE-luciferase reporter (MCF7-derived line), luminescence, 24 h; Potency, µM (highest dose often 46.1 µM), for the others: top-dose activation, hits mostly activators; 0.31% of 410,000 active; AID 624171; note: % of control where 0% means no effect; nearly all actives have a fitted effect of over 65% in size
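Each well held 1000 AREc32 cells, which were incubated with compound for 24 hr at 37 deg C after overnight attachment, and ARE reporter activity was quantified by firefly luciferase luminescence.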
Nrf2 inh: inhibitors of Nrf2 signaling | A549 ARE-Fluc reporter, luciferase luminescence, 18-24 h | Potency, µM (doses to about 46 µM), inactives show at the top dose activity change, negative = inhibition, hits mostly inhibitors | AID 504444 | 2.1% of 360,000 active; note: % is set by controls: 0 for no effect and ±100 for the full control effect; nearly all actives have a fitted effect of over 60% in size
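A549 ARE_Fluc cells, 5000/well, 5% FBS OPTI-MEM; compounds in dose-response, 18-24 h at 37 °C/5% CO2; CellTiter-Fluor viability read (Ex 405/Em 525), then BugLite luciferase luminescence = Nrf2 activity.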
PINK1 modulator: PINK1 expression modulation; PINK1 immunofluorescence, high-content cytometry, 24 h; Potency, µM (titrated, usually from 76.6 µM), inactives show at the highest dose activation (PINK1 increase), usual class: activators; 0.2% of 410,000 active; active = well fitted activation curve with a large enough effect; inconclusive = small, poorly fitted or top-dose-only effect; cell line not stated here; note: % of control where 0% means no effect; nearly all actives have a fitted effect of over 65% in size
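Stable cell line, 250 cells/well, 12 h attachment; compounds pinned at 5 concentrations, 24 h; CCCP control. Fixed with nuclear dye, primary antibodies 12 h at 10 degrees C, secondary plus cell stain; laser-scanning cytometer read.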
The depositor's hits bear a star; ? = inconclusive; . = no result shown; [ ] = another dose, or the depositor's remark. Unless noted, calls come from the whole dose curve; as a rule, active = well fitted curve in the direction sought with a large enough effect; inconclusive = small, poorly fitted or top-dose-only effect, or another doubt; inactive = no such curve, though single readings can be large; an effect the other way counts as inactive or inconclusive. Potency is the fitted concentration of half-maximal effect.

SMILES	Epigenetic derep	A549 tox	Nrf2 activator	Nrf2 inh	PINK1 modulator
O=C(c1cccc(S(=O)(=O)N2CCCC2)c1)c1cccc(S(=O)(=O)N2CCCC2)c1	-1.4%	-14.9%	-0.4%	8.2µM*	-0.4%
O=C(Nc1ccc(S(=O)(=O)N2CCCCC2)cc1)C1CCN(C(=O)c2ccco2)CC1	.	2.6%	-1.9%	?	-1.7%
COc1cc(=O)n2c(c1C(=O)N(C)Cc1nonc1C)CCN(CC1CC=CCC1)CC2 (stereo unspecified)	.	.	.	.	-0.6%
C=C1C(=O)C23C(O)C1CCC2C12CCCC(C)(COC(C)=O)C1C(O)C3(O)OC2 (stereo unspecified)	.	18.4µM*	-3.5%	9.2µM*	-0.6%
Cc1ncc2c(c1CNC(=O)c1ccccc1F)CCN(C(=O)c1ccc3c(c1)OCCO3)C2	.	.	.	.	4.9%
O=C(CNc1cccc(C(F)(F)F)c1)Nc1cccc(S(=O)(=O)N2CCCC2)c1	.	-23.3%	-0.5%	?	?
S=c1nc(-c2ccccc2)oc2c1CCCC2	-0.9%	2.0%	11.2µM*	?	2.1%
Cc1[nH]n(-c2nc(-c3ccc(Cl)cc3)cs2)c(=O)c1N=Nc1ccc(O)cc1	-2.3%	14.6µM*	2.6%	?	2.5%
O=C(Nc1nnc(Cc2ccccc2)s1)C1CCN(C(=O)c2cccs2)CC1	.	0.4%	.	?	-0.9%
CCN1CCN(Cc2ccc(NC(=O)c3ccc(C)c(NC(=O)c4cncc(-c5cccs5)c4)c3)cc2C(F)(F)F)CC1	.	?	-2.8%	8.2µM*	-0.8%
COc1ccccc1C(=O)NCC1CCN(c2ccc(S(=O)(=O)N3CCOCC3)cc2)CC1	12.6%	?	2.0%	23.1µM*	-0.8%[38.3 µM]
CCOC(=O)N1CCC(NC(=O)CSCc2nc(-c3cccc(OC)c3)oc2C)CC1	7.9%	-3.3%	-0.4%	18.4µM*	2.3%
CCCCN(C(=O)C1CCC(CNS(=O)(=O)c2cccc3nsnc23)CC1)c1ccccc1 (stereo unspecified)	0.0%	-8.2%	-0.5%	25.9µM*	?
CCc1cc2c3c([nH]c2cc1S(=O)(=O)N1CCC2(CC1)OCCO2)CCCC3=O	.	-0.6%	-0.4%	?	1.6%
COc1ccc(-c2[nH]c(-c3cc(OC)c4c(c3)OCO4)nc2-c2ccccc2)cc1	-1.0%	?	2.1%	23.1µM*	-0.3%
O=S(=O)(NCCCCNS(=O)(=O)c1cccc2cccnc12)c1cccc2cccnc12	.	.	.	.	0.4%
Cc1cccc(N(CC(O)CON=C2c3ccccc3-c3ccccc32)S(C)(=O)=O)c1 (stereo unspecified)	2.7%	?	3.0%	18.4µM*	.
CN(c1ccccc1)S(=O)(=O)c1cccc(NC(=O)Cc2n[nH]c(=O)c3ccccc23)c1	.	-8.6%	-0.4%	16.4µM*	1.1%
CC1CC(C)CN(C(=O)C(C)N2CCN(S(=O)(=O)c3ccc(C(F)(F)F)cc3)CC2)C1 (stereo unspecified)	.	?	0.5%	18.4µM*	1.2%
CCOC(=O)N1CCN(Cc2ccc3c(c2)CN(C(=O)c2sc(C)nc2C)CCO3)CC1	.	.	.	.	0.2%
Cc1ccc(-c2nn3c(C)nnc3c3ccccc23)cc1S(=O)(=O)NC(C)(C)CO	0.4%	?	?	11.6µM*	4.5%
Cc1ccc2ncnc(Nc3ccc(C)c(C)c3)c2c1	-2.8%	-1.1%	3.0%	14.6µM*	1.6%[38.3 µM]
COc1cccc(Cc2nc3ccccc3nc2SCC(=O)N2CCCc3ccccc32)c1	1.1%	19.3%	4.2%	.	-0.1%
COc1cccc(-c2nc3cc4c(cc3cc2CN(C(=O)c2cc(C)nn2C)C2CC2)CCC4)c1OC	.	.	.	.	3.1%
O=C(N/N=C/c1c(Cl)cccc1Cl)c1ccc(F)cc1	0.0%	-1.4%	?	.	6.2%[38.3 µM]
O=C(NCC1(N2CCCCC2)CCCCC1)c1ccc(-n2cc(NC(=O)c3cccnc3)cn2)cc1	.	.	.	.	0.4%
Cc1c(C(=O)N2CCOc3ccccc3C2)sc2ncnc(NCCCN3CCOCC3)c12	.	.	.	.	0.0%
CCNc1nc2c(c(=O)n(C)c(=O)n2C)n1Cc1ccc(Cl)cc1	.	-5.3%	-0.2%	9.2µM*	2.1%
Cc1nn(-c2ccccc2)c(C)c1/C=N/NC(=O)c1cc(-c2ccc(Cl)s2)[nH]n1	1.2%	-8.1%	0.1%	10.3µM*	?
CC(=O)c1c(C)[nH]c(C(=O)COc2cc(C)ccc2C(C)C)c1C	?	-12.1%	0.4%	7.31µM*	3.0%
